Screening data (PubChem)
Compounds with a hit are over-represented: about 2.3% of the library has one in this group of screens.
Mcl1-Noxa inh = Mcl-1/Noxa interaction inhibition | Q07820 | TR-FRET Mcl-1/Noxa peptide binding, 2 h | inhibition, % at 21.7 µM | 1.5% of 220,000 active | AID 1022;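 active = compounds that cut the protein-peptide binding signal by more than 50% relative to plate controls in a single-dose test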;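 also: His-tagged Mcl-1 with rhodamine Noxa BH3 peptide and terbium anti-His antibody; 0% = Mcl-1 plus Noxa peptide wells and 100% = peptide-only wells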
GLD-1 TGE inh = GLD-1-TGE RNA interaction inhibition (C. elegans). purified GLD-1 + fluorescein TGE RNA, fluorescence polarization. inhibition, % at 5.96 µM. 0.44% of 320,000 active. AID 2280;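 active = percent inhibition above a per-plate cutoff, the plate mean of test compounds plus 3 SD, cut at about 30% in these data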;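 also: 0% = DMSO wells with GLD-1 and probe and 100% = wells lacking GLD-1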
Target sequence (Q17339 whole entry, looked up): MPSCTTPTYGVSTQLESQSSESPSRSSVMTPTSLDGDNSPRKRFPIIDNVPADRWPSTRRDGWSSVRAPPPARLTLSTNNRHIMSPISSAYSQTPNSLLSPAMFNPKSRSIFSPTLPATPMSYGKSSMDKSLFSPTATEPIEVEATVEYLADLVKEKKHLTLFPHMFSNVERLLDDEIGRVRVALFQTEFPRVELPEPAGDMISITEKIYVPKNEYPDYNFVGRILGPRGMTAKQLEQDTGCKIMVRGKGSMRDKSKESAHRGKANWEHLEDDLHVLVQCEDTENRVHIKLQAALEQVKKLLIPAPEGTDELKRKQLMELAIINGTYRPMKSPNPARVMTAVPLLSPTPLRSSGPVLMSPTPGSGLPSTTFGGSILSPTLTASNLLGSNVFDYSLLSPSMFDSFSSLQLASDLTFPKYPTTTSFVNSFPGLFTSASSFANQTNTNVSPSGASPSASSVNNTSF
BCLXL inh = inhibitors of human Bcl-xL; Q07817; GST-Bcl-xL / FITC-Bim BH3 peptide fluorescence polarization; inhibition, % at 10.9 µM; 0.7% of 320,000 active;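 active = inhibition above the mean of all tested compounds plus 3 SD, cutoff set per campaign, cut at about 30% in these data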;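 also: 0% = DMSO wells and 100% = unlabeled Bim-BH3 peptide competitor; inhibitors lower millipolarization by displacing the labeled peptide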
Mcl1-Bid inh = disrupts binding of human Mcl-1 to Bid peptide. 0.97% of 220,000 active. TR-FRET Mcl-1/Bid-Dy647 peptide binding, 1536-well. AID 1021. Q07820. inhibition, % at 21.7 µM;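 active = compounds that cut the binding signal by more than half at the single screening dose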;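 also: His-tagged Mcl-1 with europium anti-His antibody binding Bid BH3 peptide; 0% = Mcl-1 plus peptide wells and 100% = peptide-only wells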
MCL1 BIM primary = inhibitors of human MCL1 binding to BIM-BH3 peptide; Q07820; GST-MCL1 / FITC-Bim-BH3 fluorescence polarization; inhibition, % at 10.9 µM; 0.68% of 320,000 active; AID 2057;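 active = inhibition above the mean inhibition of all tested compounds plus 3 SD, set per campaign, cut at about 40% in these data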;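 also: 0% = DMSO wells and 100% = unlabeled Bim-BH3 peptide control; higher means more loss of mP so more displacement of Bim peptide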
Mcl-1 Bim block = human Bim-Mcl-1 interaction inhibition; Q07820; Bead-based flow cytometry, Bim peptide-Mcl-1 binding; inhibition, % at 10 µM; 0.1% of 190,000 active; AID 1009; in the data active = inhibition above about 40%;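 also: 0% = no compound tracer wells and 100% = peptide blocker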
Bcl-xL conf = counter-screen for MCL1 inhibitors: confirmation of human Bcl-xL inhibitors. GST-Bcl-xL / FITC-Bim BH3 peptide FP binding. inhibition, % at 10.9 µM. 54% of 1,700 active. shares compounds with MCL1 BIM primary;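 active = inhibition above a cutoff equal to the mean inhibition of all tested compounds plus 3 SD, cut at about 30% in these data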;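 also: 0% = DMSO wells and 100% = unlabeled Bim BH3 control peptide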
MCL1 BIM confirm = confirmation of human MCL1 and BIM-BH3 interaction inhibitors. shares compounds with MCL1 BIM primary. GST-MCL1 / FITC-Bim-BH3 fluorescence polarization. inhibition, % at 10.9 µM. 61% of 1,700 active. AID 2168;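 active = inhibition above the average of all tested compounds plus 3 SD, cut at about 40% in these data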;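 also: 0% = DMSO wells and 100% = unlabeled Bim-BH3 control peptide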
GLD-1 TGE cf = GLD-1 TGE RNA interaction inhibition, confirmation; AID 2459; GLD-1/FL-TGE RNA fluorescence polarization, biochemical; inhibition, % at 5.96 µM; shares compounds with GLD-1 TGE inh; 10% of 550 active;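 active = average inhibition across triplicates above the hit cutoff set in the primary screen, cut at about 32% in these data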;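 also: 0% = GLD-1 with RNA probe and DMSO and 100% = wells lacking GLD-1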
* = called active by the depositor.

What do the screens show for `COc1cc(NC(=O)c2cccs2)cc(OC)c1`?
Mcl1-Noxa inh: -3.5; GLD-1 TGE inh: 52.3*; BCLXL inh: 6.8; Mcl1-Bid inh: -7.9; MCL1 BIM primary: 9.7; Mcl-1 Bim block: -1.0; GLD-1 TGE cf: -1.6

How did CCc1cc2cc(C)ccc2nc1SCC(=O)NC1CCCC1 do in these assays?
GLD-1 TGE inh: 1.5; BCLXL inh: -1.1; MCL1 BIM primary: 5.9

What do the screens show for `Clc1cccc(C2Nc3cccc4cccc(c34)N2)c1`?
GLD-1 TGE inh: 32.0*; BCLXL inh: 27.3; MCL1 BIM primary: 46.4*; Bcl-xL conf: 25.0; MCL1 BIM confirm: 41.0*; GLD-1 TGE cf: 0.6

How did COc1cccc(OCCNc2cc(N3CCCCC3)ccc2[N+](=O)[O-])c1 do in these assays?
Mcl1-Noxa inh: 11.8; GLD-1 TGE inh: 59.2*; BCLXL inh: 4.2; Mcl1-Bid inh: -32.1; MCL1 BIM primary: 2.6; Mcl-1 Bim block: 1.0; GLD-1 TGE cf: -2.6

How did CN1c2ccccc2N(C)C1(C)c1ccccc1 do in these assays?
Mcl1-Noxa inh: 79.8*; GLD-1 TGE inh: 47.7*; BCLXL inh: 69.0*; Mcl1-Bid inh: 39.4; MCL1 BIM primary: 65.2*; Mcl-1 Bim block: 1.0; Bcl-xL conf: 74.2*; MCL1 BIM confirm: 100.7*; GLD-1 TGE cf: 9.5

What do the screens show for `CCC(C)[C@H](NC(=O)C1CC(=O)N(c2ccc3c(c2)OCCO3)C1)C(=O)NC1CCCC1` (stereo partly specified)?
GLD-1 TGE inh: 3.7; BCLXL inh: 0.9; MCL1 BIM primary: -4.1

How did COc1ccc2[nH]c(C)c(CCN(Cc3cccs3)C(=S)Nc3cccc(F)c3)c2c1 do in these assays?
Mcl1-Noxa inh: 2.0; GLD-1 TGE inh: 52.9*; BCLXL inh: 59.4*; Mcl1-Bid inh: -40.4; MCL1 BIM primary: 62.7*; Mcl-1 Bim block: 1.0; Bcl-xL conf: 21.7; MCL1 BIM confirm: 21.3; GLD-1 TGE cf: 2.5

How did COc1ccc(CN2C(=O)CN=C2Nc2cc(C)ccc2C)cc1 do in these assays?
Mcl1-Noxa inh: 10.3; GLD-1 TGE inh: 32.5*; BCLXL inh: 9.2; Mcl1-Bid inh: 18.4; MCL1 BIM primary: 4.3; Mcl-1 Bim block: -6.0; GLD-1 TGE cf: -3.1

What do the screens show for `Cc1cc(/C=C(\C#N)c2nnc(N3CCOCC3)n2-c2ccccc2)c(C)n1-c1ccccc1`?
Mcl1-Noxa inh: 1.4; GLD-1 TGE inh: 48.8*; BCLXL inh: 22.7; Mcl1-Bid inh: -20.5; MCL1 BIM primary: 25.7; Mcl-1 Bim block: 0.0; GLD-1 TGE cf: 4.6

How did O=C(NCCC1=CCCCC1)C(=O)NCc1ccncc1 do in these assays?
Mcl1-Noxa inh: 10.0; GLD-1 TGE inh: 46.7*; BCLXL inh: 73.0*; Mcl1-Bid inh: -18.7; MCL1 BIM primary: 68.3*; Mcl-1 Bim block: 2.0; Bcl-xL conf: 9.0; MCL1 BIM confirm: -0.9; GLD-1 TGE cf: 13.0

How did CCOc1cccc(C2c3c(oc4ccccc4c3=O)C(=O)N2c2ccccn2)c1 (stereo unspecified) do in these assays?
Mcl1-Noxa inh: -4.4; GLD-1 TGE inh: 4.2; BCLXL inh: 2.8; Mcl1-Bid inh: 6.2; MCL1 BIM primary: 4.3; Mcl-1 Bim block: -1.0

What do the screens show for `Cc1ccc(OC(C)C(=O)Nc2ccccc2C(=O)N2CCN(C)CC2)cc1` (stereo unspecified)?
GLD-1 TGE inh: -1.4; BCLXL inh: 11.1; MCL1 BIM primary: 9.8

How did COC(=O)c1ccccc1-c1cn(C)c2ccccc2c1=O do in these assays?
GLD-1 TGE inh: -3.8; BCLXL inh: 0.8; MCL1 BIM primary: 3.9

What do the screens show for `CC(C)Nc1nnc(SCC(=O)Nc2sccc2C#N)s1`?
GLD-1 TGE inh: 3.3; BCLXL inh: 15.8; MCL1 BIM primary: 12.7
